According to ChEMBL document CHEMBL4513141, “CO-ADD screening of NIH (USA) - Clinical Collection” (2021):
Measured potencies and affinities stand elsewhere.

The molecules below were run on Cryptococcus neoformans. Details: Concentration 20 uM; ASSAY_TEST Inhibition of Fungal Growth; detection method Resazurin; Absorption (OD600-OD570); plate type 384well; NBS; CORNING #3640.

In order of falling Inhibition:
1. CC(=CCC1=C(C)C(=O)c2ccccc2C1=O)CCCC(C)CCCC(C)CCCC(C)C (stereo unspecified)  1.23%
2. CCCNC(=O)NS(=O)(=O)c1ccc(Cl)cc1 [CHLORPROPAMIDE]  0%
3. CCN(CC)CCOC(=O)C1(C2CCCCC2)CCCCC1.Cl [DICYCLOMINE HYDROCHLORIDE]  -0.13%
4. O=[N+]([O-])c1cccc2cn[nH]c12 [7-NITROINDAZOLE]  -0.25%
5. Cl.Clc1ccc2nsnc2c1NC1=NCCN1 [TIZANIDINE HYDROCHLORIDE]  -1.24%
6. CC1=C(/C=C/C(C)=C/C=C/C(C)=C\C(=O)O)C(C)(C)CCC1 [ISOTRETINOIN]  -2.4%
7. CC(CCCCC(=O)Nc1ccc(C(F)(F)F)cc1)NCCc1c[nH]cn1.O=C(O)/C=C\C(=O)O.O=C(O)/C=C\C(=O)O (stereo unspecified)  -4.87%
8. CC1(C)S[C@@H]2[C@H](/N=C/N3CCCCCC3)C(=O)N2[C@H]1C(=O)O [AMDINOCILLIN]  -5.88%
9. N=c1cc(N2CCCCC2)nc(N)n1O  -7.74%
10. COC(=O)C1=C(C)NC(C)=C(C(=O)OCCN(C)Cc2ccccc2)C1c1cccc([N+](=O)[O-])c1.Cl (stereo unspecified) [NICARDIPINE HYDROCHLORIDE]  -9.15%
11. NC(=O)c1cnccn1 [PYRAZINAMIDE]  -9.58%
